# Source: PubChem BioAssay AID485346 (Sanford-Burnham Center for Chemical Genomics, 2010)
# Screen size: about 330,000 compounds; about 10,000 (3%) were called active. The sample as a whole holds a higher share of actives than the screen did. Unmarked numbers belong to inactive results.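 Rule for the calls: active = inhibition of at least 50% at 8 µM in the primary screen; inactive = the rest.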
# Molecular target: Protein Mdm4 (Homo sapiens) + E3 ubiquitin-protein ligase Mdm2 (Homo sapiens) (UniProt O15151+Q00987)
# Experiment: inhibitors of human Mdm2-MdmX association, primary screen, cell-based, luminescence, split luciferase, SaOS-2, uHTS (AID 485346)
# Settings: SaOS-2 split-luciferase Mdm2/MdmX complementation, at 8 µM, active compounds read high
# Protein Mdm4 (Homo sapiens) + E3 ubiquitin-protein ligase Mdm2 (Homo sapiens), sequence (O15151 whole entry, looked up): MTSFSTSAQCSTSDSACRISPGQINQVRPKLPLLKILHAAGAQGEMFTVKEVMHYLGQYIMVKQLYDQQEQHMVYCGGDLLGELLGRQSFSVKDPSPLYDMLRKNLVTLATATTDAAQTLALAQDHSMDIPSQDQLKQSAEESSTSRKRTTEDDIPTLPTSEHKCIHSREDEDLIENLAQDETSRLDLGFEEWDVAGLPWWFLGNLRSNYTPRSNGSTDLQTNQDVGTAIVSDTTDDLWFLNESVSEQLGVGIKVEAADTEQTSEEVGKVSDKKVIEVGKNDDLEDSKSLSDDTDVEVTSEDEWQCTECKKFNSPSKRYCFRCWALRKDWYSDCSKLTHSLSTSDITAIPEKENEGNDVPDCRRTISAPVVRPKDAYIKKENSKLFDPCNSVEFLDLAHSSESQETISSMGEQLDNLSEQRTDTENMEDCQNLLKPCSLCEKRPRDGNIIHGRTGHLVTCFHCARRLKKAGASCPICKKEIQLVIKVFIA
# Protein Mdm4 (Homo sapiens) + E3 ubiquitin-protein ligase Mdm2 (Homo sapiens), sequence (Q00987 whole entry, looked up): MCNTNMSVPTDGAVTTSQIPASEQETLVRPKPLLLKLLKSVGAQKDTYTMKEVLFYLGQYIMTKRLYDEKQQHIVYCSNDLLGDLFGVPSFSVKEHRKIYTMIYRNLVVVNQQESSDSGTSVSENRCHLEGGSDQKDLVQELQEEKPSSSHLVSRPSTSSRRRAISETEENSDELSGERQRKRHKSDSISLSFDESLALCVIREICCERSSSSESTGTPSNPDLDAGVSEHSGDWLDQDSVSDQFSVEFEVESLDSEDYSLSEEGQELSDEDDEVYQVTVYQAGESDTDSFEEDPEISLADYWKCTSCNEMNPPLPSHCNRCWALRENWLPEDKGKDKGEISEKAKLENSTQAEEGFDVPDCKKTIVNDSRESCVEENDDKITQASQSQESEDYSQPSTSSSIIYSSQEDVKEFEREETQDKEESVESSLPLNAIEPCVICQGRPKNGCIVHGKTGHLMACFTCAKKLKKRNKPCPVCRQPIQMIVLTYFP
row,SMILES,inhibition
1,CCSC1=NCCN1S(=O)(=O)c1ccc(F)cc1,-0.662%
2,O=C1CCC[C@@H]2CC(N3CCCCC3)C[C@@H]3CCN1[C@H]23 (stereo partly specified),-0.366%
3,COc1cc2c(cc1OC)CN(C(=O)c1cc(=O)c3ccccc3o1)CC2,49.8%
4,O=C(CN1CCCCCC1)NCCN1C(=O)S/C(=C\c2ccccc2Cl)C1=O,3.22%
5,Cc1[nH]nc(-c2ccc(OCc3cnn(-c4ccccc4)c3)cc2O)c1Oc1ccc(Cl)cc1,68.4% (active)
6,CC[C@]1(C(=O)OC)[C@H]2C(=O)N(Cc3ccccc3)C(=O)[C@H]2[C@H]2CN=C(SCc3ccccc3)N21,70% (active)
7,CC(NC(=S)Nc1ccccc1)C(c1cccs1)N1CCOCC1 (stereo unspecified),-20.7%
8,CC1CCCN(C(=O)CN2C(=O)c3ccccc3S2(=O)=O)C1 (stereo unspecified),3.88%
9,O=C1CN(c2nc(-c3ccccc3)c3cc(Br)ccc3n2)c2ccccc2N1,66.1% (active)
10,CC(C)c1ccccc1OCC(O)CN(CC(O)COc1cccc2ccccc12)C(C)C (stereo unspecified),59.8% (active)
11,CCOC(=O)c1ccc(N2C(=O)CC(N(C)Cc3ccccc3)C2=O)cc1 (stereo unspecified),-7.46%
12,O=C(COC(=O)C1(c2ccc(F)cc2)CCCC1)N1CCNC1=O,1.73%
13,CN(C)CCN(C(=O)CN1C(=O)c2ccccc2C1=O)c1nc2cc3c(cc2s1)OCCO3,-9.56%
14,COCCOC(=O)c1c(C)oc2cc(Br)c(OCC(N)=O)cc12,6.08%
15,COC(=O)CCNc1ccc2c(c1)OCCO2,60.5% (active)
16,CCn1cc(CN2CCC(C(=O)Nc3cccc(-c4cccc(Cl)c4)c3)CC2)cn1,73% (active)
17,COc1ccc(S(=O)(=O)N2CCOCC2)c(C)c1C,4.93%
18,CC(C)n1cnc2c(Nc3cccc(Cl)c3)nc(N(CCO)CCCO)nc21,88.9% (active)
19,Nc1nnn(CC(=O)N/N=C/c2ccccc2)n1,14.3%
20,O=c1[nH]c(/C=C/c2cccc(Br)c2)nc2ccccc12,48.2%
21,C[C@@H](C(=O)N1CCNCC1)n1cc(CCC(=O)O)nn1,3.92%
22,COc1ccc(C2CC(c3cccs3)=NN2c2ccccc2)cc1 (stereo unspecified),-32.2%
23,COc1cccc(NC(=O)COC(=O)c2ccc3ccccc3n2)c1,-8.32%
24,NC(=O)CCC(NS(=O)(=O)c1ccc(Cl)cc1)C(=O)NCc1ccccc1Cl (stereo unspecified),20.8%

row,SMILES,inhibition
1,CC1CC(=O)Nc2ccccc2N1C(=O)COc1ccc2cc(Br)ccc2c1 (stereo unspecified),20%
2,O=C(NN1CCOCC1)c1cccc(F)c1,6.11%
3,O=C(COC(=O)c1ccccc1)c1ccc2c(c1)OCCO2,35.8%
4,NS(=O)(=O)c1ccc(CCNC(=O)CN2C(=O)c3ccccc3S2(=O)=O)cc1,27.9%
5,CC(C)c1nnc(NC(=O)C2CC(=O)N(CCc3ccc(F)cc3)C2)s1 (stereo unspecified),-16.4%
6,COc1ccccc1NC(=O)CCC(=O)N1CC(C)Oc2ccc(C)cc21 (stereo unspecified),13.9%
7,COc1ccc(NC(=O)CS(=O)(=O)c2ccccc2)cc1,-16.7%
8,CC(=O)c1c(OCC(=O)N(C)C2CCCCC2)ccc2c(C)cc(=O)oc12,4.3%
9,Cc1ccc2c(Cl)c(C(=O)Nc3nn[nH]n3)sc2c1,16.7%
10,CCCCN(CCCC)CC(O)Cn1c2ccccc2c(=O)c2ccccc21 (stereo unspecified),18.6%
11,Cc1cc(C)c(C#N)c(SCC(=O)Nc2ccccc2)n1,-38.3%
12,O=C1N/C(=C/c2cccn2-c2ccccc2)C(=O)N1c1cccc(Cl)c1,53.8% (active)
13,O=C(CN(c1cccc(Cl)c1)S(=O)(=O)c1ccccc1)NN=C1CCCC1,-14%
14,CCCCOc1ccc(C(=O)N/C(=C/C=C/c2ccccc2)C(=O)N2CCOCC2)cc1,-5.91%
15,CCN(CCCNC(=O)CCn1c(=O)[nH]c2ccsc2c1=O)c1ccccc1,0.795%
16,O=C(CN1C(=O)c2ccccc2S1(=O)=O)NC1CCCCC1,12.3%
17,C=CCNC(=O)/C=C/c1ccc(C(C)C)cc1,-111%
18,Cc1noc(C)c1S(=O)(=O)N(C)C[C@H]1Oc2c(NC(=O)Nc3ccc4c(c3)OCO4)cccc2C(=O)N([C@H](C)CO)C[C@@H]1C,23.1%
19,CC(C(=O)O)N1C(=O)c2cccc3cccc1c23 (stereo unspecified),14.4%
20,Fc1ccccc1/C=C1\CCCC2=C1Nc1ncnn1C2c1ccccc1F (stereo unspecified),98.8% (active)
21,CC(C)Oc1c(Br)cc(Br)cc1/C=N/NC(N)=S,57.4% (active)
22,COCCNC(=O)COc1ccc(N(C)S(=O)(=O)c2ccc3ccccc3c2)cc1,16.8%
23,COc1ccc(/C=C/C(=O)Nc2ccc(C34CC5CC(CC(O)(C5)C3)C4)cc2)cc1OC,59.1% (active)
24,COc1ccc2nc(Nc3nc4ccc(NC(C)=O)cc4s3)sc2c1,79.7% (active)

row,SMILES,inhibition
1,O=C(CSc1nc2ccc(Nc3nc(N4CCOCC4)nc(N4CCOCC4)n3)cc2s1)NCc1ccco1,20.3%
2,Cc1cccc([C@@H]2[C@@H]3C(=O)N(Cc4ccccc4)C(=O)[C@@H]3[C@]3(C)C(=O)N(c4ccc(Br)cc4)C(=O)N23)c1,53.1% (active)
3,COc1ccc(C/C(N)=N/OC(=O)c2ccco2)cc1OC,6.65%
4,COCc1cc(C)nc2sc(C(=O)NC3CCCCC3)c(N)c12,7.84%
5,COc1cccc(OC)c1C(=O)Nc1sc2c(c1C(N)=O)CCCC2,19%
6,COc1ccc(CN2CN(C(C)C)CSC2=S)cc1,63.7% (active)
7,CCC(C)NC(=O)c1ccc(N2CCC3(CC2)OCCO3)c([N+](=O)[O-])c1 (stereo unspecified),10.6%
8,CCN(CC)C(CNC(=O)CSc1nnnn1-c1cccc(F)c1)c1ccco1 (stereo unspecified),-4.51%
9,Cc1ccc2c(c1)N(CCCC(=O)NCc1cccnc1)C(=O)CO2,5.4%
10,CSc1ccc(NC(=O)N2CC(C)OC(C)C2)cc1 (stereo unspecified),15%
11,COc1ccc(NC(=O)CN(C)C(=O)/C=C/c2cn(Cc3ccccc3)nc2-c2cccnc2)cc1,9.31%
12,COC(=O)c1c(-c2ccc(C)cc2)csc1N,16.7%
13,COc1ccc(C(=O)OCc2cc(=O)n3ccsc3n2)cc1F,2.88%
14,COc1ccc(OC)c(S(=O)(=O)NCCC(C)C)c1,22.1%
15,COc1ccccc1-c1c(C#N)c(N)nc2c1CCC2,-4.18%
16,Cc1cccc(NC(=O)c2nc[nH]c2C(=O)NCC(=O)OCc2ccccc2)c1,10.4%
17,CC(=O)Nc1ccc(S(=O)(=O)Nc2ccc(N3CCOCC3)c(F)c2)cc1,-7.04%
18,Cc1cccc(-n2ncc(C#N)c2-n2cccc2)c1,18.1%
19,Cc1ccc2[nH]c3c(=O)n(CC(=O)NCCc4ccc(Cl)cc4)ncc3c2c1,-13.8%
20,Cc1ccccc1C(CC(=O)c1cccs1)C(C#N)C#N (stereo unspecified),75.4% (active)
21,Cc1cc(C)nc(/N=C2\NC(=O)CC(C(=O)O)N2c2ccc(Cl)cc2Cl)n1 (stereo unspecified),3.8%
22,O=C(Nc1nnc(-c2ccc(Cl)cc2)o1)c1ccccc1Br,-13.3%
23,CCC1(CC)NC(=O)N(CC(=O)OCC(=O)c2cc(C)c(C)cc2C)C1=O,22.7%
24,Cc1cc2oc(=O)cc(CN3CCN(Cc4ccccc4)CC3)c2cc1C,-23.1%

row,SMILES,inhibition
1,O=C(Nc1ccccn1)C1CCN(S(=O)(=O)c2ccccc2)CC1,-12.4%
2,Cc1cccc(C(=O)OC(C)CN2CCN(C)CC2)c1 (stereo unspecified),15.4%
3,COc1ccc(OC)c(NC(=O)c2ccc3c(c2)CCN3S(C)(=O)=O)c1,15.2%
4,O=C(Nc1cccc(C(F)(F)F)c1)c1ccc(N2CCNCC2)c([N+](=O)[O-])c1,52.8% (active)
5,O=c1c2ccccc2nc(N/N=C/c2ccccc2)n1O,-0.971%
6,C=CCNc1cnn(-c2ccc(C)cc2)c(=O)c1Cl,-8.88%
7,C/C(=N\NC(=O)c1ccc(CSc2nc(C)cc(C)n2)cc1)C1CCCCC1,11.2%
8,CCC(C)N1C(=O)S/C(=C/c2ccc(Sc3nc4ccccc4[nH]3)o2)C1=O (stereo unspecified),89.2% (active)
9,Cc1ccc(-n2ncc3c2CCCC3NC(=O)c2cnccn2)cc1C (stereo unspecified),9.66%
10,CC1CCCN(c2ccc(C(=O)NCCc3ccccc3)cn2)C1 (stereo unspecified),-61.6%
11,Cc1ccc(S(=O)(=O)/N=S(\C)C(C)C)cc1 (stereo unspecified),20.8%
12,COc1cc(CC(=O)N/N=C/c2ccccc2)c([N+](=O)[O-])cc1OC,10.3%
13,COc1ccc(CNS(=O)(=O)c2cc3c4c(c2)CCN4C(=O)CC3)cc1,-14.5%
14,COc1cccc(CC(=O)OCC(=O)NCc2ccc3c(c2)OCO3)c1,1.87%
15,O=C(/C=C/c1ccc(Cl)cc1Cl)c1cccnc1,17.5%
16,Cc1cc2oc(C(=O)Nc3c(C)n(C)n(-c4ccccc4)c3=O)c(C)c2cc1Cl,23.4%
17,CCN1CCN(CCNC(=O)c2ccc(/C=C3/Sc4ccccc4N(Cc4cccc(C)c4)C3=O)cc2)CC1,96.1% (active)
18,CCCCN(C(=O)C1=NN(c2cc(C)ccc2C)C(=O)CC1)c1c(N)n(CCC)c(=O)[nH]c1=O,4.43%
19,C=CCOC(=O)C1=C[C@H](c2ccc(Br)cc2)C[C@H](OCCCCO)O1,25.6%
20,COc1ccc(Br)cc1CN(C)C(=O)C1CC(=O)N(C2CCCC2)C1 (stereo unspecified),9.72%
21,CCN(CC)CCCNC(=O)c1cc2c(=O)[nH]c3ccc(C)cc3c2s1,26.3%
22,Nc1cccc2c1C(=O)N(Cc1nnc(-c3ccccc3Br)o1)C2=O,2.07%
23,COc1cccc2sc(NNC(=O)c3nc4ccccc4s3)nc12,59.4% (active)
24,Cc1cccc(NC(=O)c2nnn(-c3cccc(C(F)(F)F)c3)c2N)c1,8%
